“And” between values parts separate entries of the source, which are not always exact repeats. Identical values can stand only once. The whole screen tested about 5,500 compounds, of which about 2,000 (36%) were called active. Another 18% or so got no clear call; they are omitted. Cut-off read from the data, not from the text of the source: active = normalized growth mostly below about 0.91 (no sharp cut-off); inconclusive = no clear call, values can overlap the other calls; inactive = mostly above about 0.92. Some of the results follow.
Test: chemical genetic growth profiling, strain panel (AID 1159580);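 note: tested at 20 µM; growth read once vehicle control cultures reached saturation at 30 °C; 1 = growth at the plate median or of vehicle wells; lower values mean less growth of the strain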
Conditions: S. cerevisiae deletion strains, growth OD

Measured: normalized growth

CC(=O)O[C@@H]1CC2C(C)(C)C(=O)C=C[C@]2(C)C2CC[C@@]3(C)[C@H](c4ccoc4)OC(=O)[C@H]4O[C@]43[C@@]21C (stereo partly drawn)
inactive: locus YAL021C, strain ccr4, stronger effect = lower value 1.03 | locus YAL026C, strain drs2, stronger effect = lower value 0.99 | locus YAL030W, strain snc1, stronger effect = lower value 0.997 | locus YBL061C, strain skt5, stronger effect = lower value 1.01 | locus YBR009C, strain hhf1, stronger effect = lower value 0.981 | locus YBR021W, strain FUR4, stronger effect = lower value 0.983 | locus YBR023C, strain chs3, stronger effect = lower value 1.01 | locus YBR171W, strain sec66, stronger effect = lower value 0.982 | locus YBR229C, strain ROT2, stronger effect = lower value 0.997 | locus YBR231C, strain swc5, stronger effect = lower value 1 | locus YBR279W, strain paf1, stronger effect = lower value 1.01 | locus YCL011C, strain gbp2, stronger effect = lower value 0.994 | locus YCL016C, strain dcc1, stronger effect = lower value 1.02 | locus YCL029C, strain bik1, stronger effect = lower value 0.999 | locus YCL061C, strain MRC1, stronger effect = lower value 0.972 | locus YCL069W, strain vba3, stronger effect = lower value 0.968 | locus YCR088W, strain abp1, stronger effect = lower value 0.98 | locus YDL005C, strain med2, stronger effect = lower value 0.981 | locus YDL035C, strain GPR1, stronger effect = lower value 1 | locus YDL040C, strain nat1, stronger effect = lower value 0.998 | locus YDL074C, strain BRE1, stronger effect = lower value 0.988 | locus YDL101C, strain DUN1, stronger effect = lower value 1.01 | locus YDL134C, strain PPH21, stronger effect = lower value 0.997 | locus YDL185W, strain tfp1, stronger effect = lower value 1.01 | locus YDL192W, strain arf1, stronger effect = lower value 0.991 | locus YDR001C, strain nth1, stronger effect = lower value 0.972 | locus YDR069C, strain doa4, stronger effect = lower value 1 | locus YDR101C, strain arx1, stronger effect = lower value 0.984 | locus YDR137W, strain rgp1, stronger effect = lower value 0.95 | locus YDR159W, strain sac3, stronger effect = lower value 0.949 | locus YDR162C, strain NBP2, stronger effect = lower value 0.996 | locus YDR195W, strain ref2 1.02 | locus YDR297W, strain sur2, stronger effect = lower value 1.01 | locus YDR318W, strain mcm21, stronger effect = lower value 0.994 | locus YDR334W, strain swr1, stronger effect = lower value 1.02 | locus YDR335W, strain msn5, stronger effect = lower value 1.02 | locus YDR388W, stronger effect = lower value 0.994 | locus YDR392W, strain spt3, stronger effect = lower value 0.831 | locus YDR502C, strain sam2, stronger effect = lower value 0.981 | locus YEL003W, strain gim4, stronger effect = lower value 0.95 | locus YEL037C, strain rad23, stronger effect = lower value 0.973 | locus YEL061C, strain CIN8 (second series), stronger effect = lower value 0.973 | locus YEL061C, strain CIN8, stronger effect = lower value 0.996 | locus YER015W, strain faa2, stronger effect = lower value 1.01 | locus YER016W, strain bim1, stronger effect = lower value 1 | locus YER110C, stronger effect = lower value 0.997 | locus YER111C, strain swi4, stronger effect = lower value 0.985 | locus YER155C, strain BEM2 (second series), stronger effect = lower value 1 | locus YER155C, strain BEM2, stronger effect = lower value 1 | locus YER167W, strain BCK2, stronger effect = lower value 1.01 | locus YFR010W, strain ubp6, stronger effect = lower value 0.966 | locus YGL078C, strain dbp3, stronger effect = lower value 0.994 | locus YGL086W, strain mad1, stronger effect = lower value 1.01 | locus YGL167C, strain pmr1, stronger effect = lower value 1 | locus YGL173C, strain kem1, stronger effect = lower value 0.976 | locus YGL227W, strain vid30, stronger effect = lower value 0.961 | locus YGL240W, strain doc1, stronger effect = lower value 1.01 | locus YGL248W, strain PDE1, stronger effect = lower value 1 | locus YGL253W, strain hxk2, stronger effect = lower value 1.02 | locus YGR078C, strain PAC10, stronger effect = lower value 1.01 | locus YGR135W, strain pre9, stronger effect = lower value 0.998 | locus YGR252W, strain gcn5, stronger effect = lower value 0.993 | locus YHR013C, strain ard1, stronger effect = lower value 0.987 | locus YHR027C, strain rpn1, stronger effect = lower value 1.01 | locus YHR030C, strain SLT2, stronger effect = lower value 1.01 | locus YHR079C, strain IRE1 (second series), stronger effect = lower value 0.988 | locus YHR079C, strain IRE1, stronger effect = lower value 0.994 | locus YHR094C, strain hxt1, stronger effect = lower value 0.993 | locus YHR129C, strain ARP1, stronger effect = lower value 1 | locus YHR142W, strain chs7, stronger effect = lower value 0.987 | locus YHR200W, strain rpn10, stronger effect = lower value 0.997 | locus YIL066C, strain RNR3, stronger effect = lower value 1 | locus YIL073C, strain SPO22, stronger effect = lower value 0.969 | locus YIL125W, strain kgd1, stronger effect = lower value 0.994 | locus YIR030C, strain dcg1, stronger effect = lower value 0.989 | locus YJL092W, strain hpr5, stronger effect = lower value 0.992 | locus YJL095W, strain BCK1 (second series), stronger effect = lower value 1.02 | locus YJL095W, strain BCK1, stronger effect = lower value 0.983 and 0.999 | locus YJL115W, strain asf1, stronger effect = lower value 0.987 | locus YJL129C, strain trk1, stronger effect = lower value 0.928 | locus YJL134W, strain LCB3, stronger effect = lower value 1.01 | locus YJL154C, strain vps35, stronger effect = lower value 0.971 | locus YJL164C, strain tpk1, stronger effect = lower value 0.995 | locus YJL166W, strain qcr8, stronger effect = lower value 1 | locus YJL168C, strain set2, stronger effect = lower value 0.987 | locus YJL187C, strain SWE1 (second series), stronger effect = lower value 1.01 | locus YJL187C, strain SWE1, stronger effect = lower value 1.01 | locus YJR043C, strain POL32, stronger effect = lower value 1.01

Source: PubChem BioAssay AID1159580 (chemical genetic matrix, 2015)
